RORgamma inh: qHTS for inhibitors of ROR gamma transcriptional activity | Drosophila S2 Gal4-RORgamma UAS-luciferase reporter, 20 h | 310,000 compounds, 5.4% hits | Potency, µM (highest dose often 53.6 µM), hits mostly inhibitors; note: nearly all actives have a fitted effect of over 60% in size
Target sequence (P51450 whole entry, looked up, the tested form may be a part): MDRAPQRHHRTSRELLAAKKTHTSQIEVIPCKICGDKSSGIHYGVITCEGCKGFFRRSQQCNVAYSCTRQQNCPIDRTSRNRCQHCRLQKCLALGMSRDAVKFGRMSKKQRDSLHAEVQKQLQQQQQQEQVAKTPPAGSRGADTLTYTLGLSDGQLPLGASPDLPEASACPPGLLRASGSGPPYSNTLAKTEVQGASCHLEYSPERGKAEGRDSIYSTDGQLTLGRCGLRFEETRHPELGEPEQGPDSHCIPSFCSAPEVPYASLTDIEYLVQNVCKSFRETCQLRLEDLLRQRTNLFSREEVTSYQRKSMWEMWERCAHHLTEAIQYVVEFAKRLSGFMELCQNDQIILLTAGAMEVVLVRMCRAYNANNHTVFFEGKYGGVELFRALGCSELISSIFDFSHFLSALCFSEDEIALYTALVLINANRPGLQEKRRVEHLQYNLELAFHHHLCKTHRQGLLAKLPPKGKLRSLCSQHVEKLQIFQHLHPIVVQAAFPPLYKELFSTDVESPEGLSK
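ROR gamma transcriptional activity was tracked as Gal4-UAS luciferase output in stably transfected Drosophila Schneider cells, with compound added 1 hr before 700 uM copper sulfate induction and a 20 hr ambient-temperature incubation.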
TDP1 cell noCPT: qHTS for Inhibitors of human tyrosyl-DNA phosphodiesterase 1 (TDP1): qHTS in cells in absence of CPT; DT40 Tdp1-/- hTDP1 cells, no CPT, ATP luminescence, 48 h; 420,000 compounds, 15% hits; Potency, µM (highest dose often 46.2 µM), most hits filed as inhibitors; note: nearly all actives have a fitted effect of over 55% in size
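Readout: luminescence from CellTiter-Glo after 30 min in the dark at RT. Cells: DT40 Tdp1-/- with stable hTDP1, 400/well. Exposure: compounds alone, ≥48 hr, 37 °C.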
TDP1 block: qHTS Assay for Inhibitors of Tyrosyl-DNA Phosphodiesterase (TDP1). Potency, µM (doses to about 130 µM), actives largely listed as inhibitors. Tyrosyl-DNA phosphodiesterase 1 (Homo sapiens), Q9NUW8. AID 485290, 2010. 350,000 compounds, 0.28% hits. recombinant TDP1, AlphaScreen DNA substrate cleavage; note: nearly all actives have a fitted effect of over 40% in size
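Recombinant E. coli-expressed Tdp1 (1 nM) preincubated with compound 15 min at RT, then 5'-biotin/3'-phosphotyrosine-FITC DNA substrate (15 nM) added for 5 min. AlphaScreen beads (10 ug/ml) added, 10 min RT; tyrosine-FITC cleavage read as signal loss.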
VP16 counter: VP16 counterscreen qHTS for inhibitors of ROR gamma transcriptional activity. Drosophila S2 Gal4-VP16 UAS-luciferase, luminescence, 20 h. 310,000 compounds, 3.5% hits. Potency, µM (top dose mostly 53.6 µM), actives largely listed as inhibitors;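 note: Gal4-VP16 expression switched on by copper sulfate through the metallothionein promoter; nearly all actives have a fitted effect of over 50% in size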
DT40 TDP1 CPT: qHTS for Inhibitors of human tyrosyl-DNA phosphodiesterase 1 (TDP1): qHTS in cells in presence of CPT; Potency, µM (highest dose often 46.2 µM), usual class: inhibitors; 420,000 compounds, 12% hits; chicken DT40 Tdp1-/-;hTDP1 cells + 20 nM CPT, ATP luminescence, 48 h; note: nearly all actives have a fitted effect of over 55% in size
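Cell growth measured by CellTiter-Glo luminescence after a minimum 48 h, 37 C compound exposure with 20 nM CPT in Tdp1-knockout DT40 cells stably expressing hTDP1, seeded 400/well; qHTS titration format.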
Numbers stand for hits; 0 = inactive; ? = inconclusive; - = no result given; [ ] = dose if it differs, or a comment. Hits are enriched below; roughly 19% of the tested compounds scored in any of these assays. Calls come from the whole dose curve; as a rule, active = well fitted curve in the direction sought with a large enough effect; inconclusive = small, poorly fitted or top-dose-only effect, or another doubt; inactive = no such curve, though single readings can be large; an effect the other way counts as inactive or inconclusive.

SMILES | RORgamma inh | TDP1 cell noCPT | TDP1 block | VP16 counter | DT40 TDP1 CPT
CN(C)S(=O)(=O)c1ccc(NC(=O)CN2CCN(C(c3ccccc3)c3ccccc3)CC2)cc1 | 0 | 21µM | 0 | 0 | ?
COCOc1ccccc1C(=O)/C=C/c1ccccc1 | 0 | - | 0 | 0 | -
Cc1ccc(N2C(=O)CC(Sc3ccccc3C(=O)O)C2=O)cc1C (stereo not given) | ? | 12µM | 0 | ? | 4.1µM
Cc1ccc(NC(=O)c2cc(S(=O)(=O)NCCc3ccc(Cl)cc3)ccc2F)cc1 | - | 13µM | 0 | - | ?
CC(C)C1C(=O)N(Cc2cn(CCC3OCCCO3)nn2)CCS(=O)(=O)N1Cc1ccc(-c2ccc(F)nc2)cc1 (stereo not given) | - | 16µM | - | - | ?
Cc1nc2c3ccccc3n(Cc3ccccc3F)c2s1 | 0 | ? | 0 | 0 | ?
CSc1ccccc1NC(=O)COC(=O)c1ccccc1Cc1ccccc1 | 0 | 0 | 0 | 0 | 0
Cc1ccc(O)c(C(=O)CC(=O)c2ccccc2Cl)c1 | 7.1µM | 4.6µM | 0 | 13µM | 2.3µM
COc1ccc(NC(=O)[C@@H](NS(=O)(=O)c2cccc(Cl)c2)C(C)C)cc1S(=O)(=O)N1CCOCC1 | - | 0 | 0 | - | 0
O=C(CSc1nncc2ccccc12)N1CCOCC1 | 0 | 0 | 0 | 0 | 0
CN(C)CCCN(C(=O)/C=C/c1cccs1)c1nc2c(F)cccc2s1 | ? | 20.6µM | 0 | 0 | 20.6µM
COc1ccc(NC(=O)COc2ccc(N(C)S(=O)(=O)c3ccc(C)cc3)cc2)cc1 | ? | ? | 0 | 0 | ?
CCN(CC(=O)Nc1ccccc1OC)C(=O)c1cc(-c2ccccc2)nn1-c1ccccc1 | - | ? | 0 | - | 20.6µM
CC(=O)Nc1ccccc1C(=O)C(=O)Nc1cccc(Br)c1 | 0 | 18µM | 0 | 0 | 0
CN1CCN(C2Cc3ccc(F)cc3Sc3cc(F)c(Cl)cc32)CC1 (stereo not given) | - | 10.3µM | - | - | 18.4µM
COC(=O)c1ccc(NC(=O)CSc2nc3cccnc3n2C)cc1 | ? | 16µM | 0 | 0 | ?
Cn1c(N)c(C(=O)COC(=O)c2ccc(S(=O)(=O)N3CCCCC3)cc2)c(=O)n(C)c1=O | ? | - | 0 | 0 | -
Cc1cn2c(=O)cc(COC(=O)c3cccc(NC(=O)COc4ccccc4C)c3)nc2s1 | - | ? | 0 | - | ?
CCOC(=O)C1CCN(CC(=O)N2CCCc3c2c(=O)oc2ccc(OCc4ccccc4)cc32)CC1 | - | 0 | - | - | 0
O=C(Nc1ccc(O)c(-c2nc3ccccc3o2)c1)c1ccc(Br)cc1 | - | 0 | 0[12.3 µM] | - | 0
CC(C)Oc1ccc(C(=O)Nc2nc3ccccc3[nH]2)cc1 | 1.12µM | 9.2µM | 0 | 2.82µM | 18.4µM
Cc1cc(=O)[nH]c(N=N/C(=N/Nc2ccccc2C)c2ccccc2)n1 | 2.51µM | 5.17µM | 0 | 5.01µM | 4.61µM
N=c1c2c(-c3ccccc3)c(-c3ccccc3)n(Cc3ccccc3)c2ncn1CCCn1ccnc1 | 10µM | ? | 0 | 10µM | 16.4µM
Cc1cccc(N2CCN(C(c3ccccc3)c3nnnn3C(C)(C)C)CC2)c1C (stereo not given) | 0 | 23µM | 0 | 0 | ?
COc1ccc(CNC(=O)CN2c3ccccc3S(=O)(=O)c3ccccc32)cc1 | 0 | 0 | 0 | 0 | 0
SMILES | RORgamma inh | TDP1 cell noCPT | TDP1 block | VP16 counter | DT40 TDP1 CPT
COc1cc(-c2[nH]ncc2CN2CCN(Cc3cccs3)CC2)cc(OC)c1OC | 0 | 21µM | 0 | 0 | 18µM
Cn1cccc1Cc1nnc(SCC(=O)Nc2nccs2)n1CCc1ccccc1 | 18µM | ? | 0 | ? | 21µM
O=C(c1ccc(N2CCCC2=O)cc1)N1CCN(c2ccccc2O)CC1 | - | ? | 0 | - | 0
COc1ccc(CCNc2cc(-c3ccccc3)nc3ncnn23)cc1 | ? | ? | 0 | 0 | 23.1µM
Nc1ncnc2c1ncn2C1OC(C(=O)NC2CC2)C(O)C1O (stereo not given) | - | 0 | - | - | 0
CN1CCN(C(=S)NC(=O)/C=C/c2cccc3ccccc23)CC1 | 1µM | 0 | 0 | 3.16µM | 0
OC[C@@H]1CN(Cc2ccco2)C[C@H](n2cnc3c(N4CCN(c5ccccc5)CC4)ncnc32)O1 | - | 23µM | - | - | 23µM
COC(CN(C)C(C(=O)NC1CCCCC1)c1ccccc1)OC (stereo not given) | 0 | 0 | 0 | 0[10 µM] | 0
Cc1c(C(=O)Nc2ccc(C(C)C)cc2)sc2nc3n(c(=O)c12)CCC3 | - | 20.6µM | 0 | - | 16.4µM
CCc1cc2c(=O)n(CC(=O)NC3CCCCC3)cnc2s1 | 0 | 0 | 0 | 0 | 0
CCCCc1cc(-c2n[nH]c(=S)o2)c2ccccc2n1 | 0 | ? | - | 0 | 0
COc1ccc(OCC(O)CN2CCN(c3ccccc3)CC2)cc1 (stereo not given) | 0 | 0 | 0 | 0 | 0
CCOc1cc(/C=C2\CCC/C(=C\c3cc(Cl)c(O)c(OCC)c3)C2=O)cc(Cl)c1O | ? | 6.5µM | 0 | 11µM | ?
COC(=O)c1ccccc1Oc1ccc(NC(=O)C(C)(C)CCl)cc1 | 0 | ? | 0 | 0 | 0
Cc1[nH]n(-c2ccc(F)cc2)c(=O)c1C=Nc1ccc(S(=O)(=O)N(C)C)cc1 | 0 | 0 | 0 | 0 | 0
CCCCN(CC)S(=O)(=O)c1ccc(C(=O)Nc2nnc(CSC)o2)cc1 | 0.708µM | 14.6µM | 0 | 1µM | ?
COc1cc(/C=C2\SC(=S)N(C(C(=O)O)c3ccccc3)C2=O)cc(OC)c1OC (stereo not given) | 0 | 0 | - | 0 | 0
Cc1ccccc1N(CC(=O)NC1CCCCC1)C(=O)CCC(=O)Nc1nccs1 | 0 | 0 | 0 | 0 | 0
COc1ccc(C2CCCN2C(=S)Nc2c(C)cccc2C)cc1OC (stereo not given) | ? | ? | 0 | 0 | 0
CCCc1nc(NC(=O)c2ccccc2)nc(NC(=O)c2ccccc2)n1 | ? | 0 | 0 | 0 | ?
COC(=O)c1c(NC(=O)c2ccccc2OC)sc(C(=O)N2CCOCC2)c1C | 0 | 14.6µM | 0[0.0935 µM] | 0 | ?
COc1ccc(Br)c(C(=O)N(C)CC(=O)Nc2ccc(N3CCOCC3)cc2)c1 | - | 0 | - | - | 0
O=c1[nH]c2ccccc2cc1-c1nnn(-c2ccc(Cl)c(Cl)c2)n1 | - | ? | - | - | 7.31µM
Cc1cc(C)c(C)c(S(=O)(=O)NCc2ccncc2)c1C | ? | 13µM | 0[0.0935 µM] | ? | 20.6µM
Cc1cc(-c2onc(C)c2C(=O)Nc2ccc(C(F)(F)F)cc2)no1 | 0 | 0 | 0 | 0 | 0
C[C@@H]1CN([C@@H](C)CO)C(=O)c2cc(-c3ccccc3F)cnc2O[C@H]1CN(C)Cc1cccc(F)c1 | - | 23µM | - | - | ?
Cc1ccc(NC(=O)Nc2ccnc(-c3cccnc3)n2)cc1 | 0 | 8.2µM | 0 | 0 | 8.2µM
CC1(C)NC(=O)N(CC(=O)N2CCN(S(=O)(=O)c3cc(Cl)ccc3Cl)CC2)C1=O | - | 0 | 0 | - | 0
CC(=O)c1c(C(=O)O)c2ccccc2[nH]c1=O | 0 | 0 | - | 0 | 0

Bioassay records deposited in PubChem BioAssay by National Center for Advancing Translational Sciences (NCATS).
